Screen size: about 16,000 compounds; about 5,100 (32%) were called active. Not shown: some 25% with an inconclusive outcome. Some of the results follow. Values without a mark were called inactive. Calls follow the shape of the dose curve; as a rule, active = well fitted curve in the direction sought with a large enough effect; inconclusive = small, poorly fitted or top-dose-only effect, or effect the other way; inactive = no such curve, though single readings can be large or run the other way.

The values that follow come from PubChem BioAssay AID1851 (National Center for Advancing Translational Sciences (NCATS), 2009).
% is scaled to controls: 0 for no effect and ±100 for the full control effect.

Sequence of Cytochrome P450 3A4 (Homo sapiens) (P08684 whole entry, looked up): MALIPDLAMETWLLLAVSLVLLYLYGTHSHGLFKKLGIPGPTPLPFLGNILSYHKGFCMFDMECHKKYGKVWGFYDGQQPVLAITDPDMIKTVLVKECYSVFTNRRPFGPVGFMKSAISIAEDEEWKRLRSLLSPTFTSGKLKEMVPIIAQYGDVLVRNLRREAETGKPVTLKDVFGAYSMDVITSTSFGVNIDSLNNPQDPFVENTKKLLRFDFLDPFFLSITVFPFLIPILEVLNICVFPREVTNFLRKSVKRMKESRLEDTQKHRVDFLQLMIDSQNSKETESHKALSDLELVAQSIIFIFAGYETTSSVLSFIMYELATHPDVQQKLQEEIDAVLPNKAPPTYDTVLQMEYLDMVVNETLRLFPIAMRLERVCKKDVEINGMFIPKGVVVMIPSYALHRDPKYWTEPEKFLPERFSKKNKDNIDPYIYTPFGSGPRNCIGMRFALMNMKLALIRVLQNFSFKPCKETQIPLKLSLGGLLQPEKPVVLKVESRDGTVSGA

This assay concerns the target Cytochrome P450 3A4 (Homo sapiens) (UniProt P08684). As to the kind of experiment: Cytochrome panel assay with activity outcomes. The settings on record: recombinant CYP, pro-luciferin dealkylation, luminescence, p450-cyp3a4; series mostly up to 57.1 µM; activity, negative = inhibition: at the top concentration.
`Cc1noc(C)c1-c1nccc(NCc2cccnc2)n1`: the AC50 is 3.98 µM (active).
On the same count and under the same terms, for `c1coc(CN2CCN(C(c3cccs3)c3nnnn3C3CCCC3)CC2)c1` (configuration not stated) the value was 14.1 µM (active); for `Cn1c(=O)cc(OCCCC(=O)Nc2cccnc2)c2ccccc21`, 6.31 µM (active).
In the case of `C/C(=N\N=C1\NC(=O)CC(C(=O)O)S1)c1cccs1` (configuration not stated), the “activity, negative = inhibition” value is 1.69%.
For `Cc1noc(C)c1-c1nc(N2CCOCC2)c2ccccc2n1`, the half-maximal activity concentration (AC50) is 6.31 µM (active).
On to `COCCNc1ncnc2ccc(-c3cccc(NS(C)(=O)=O)c3)cc12`, for which the half-maximal activity concentration (AC50) was 15.8 µM (active).
Regarding `CCC/C=C(\CCC)C(NC(=O)Cc1ccccc1)c1ccc(C(=O)OC)cc1` (configuration not stated), the AC50 was 3.98 µM (active).
On the same count and under the same terms, under `Cc1cc(O)c(C(C)C)cc1C1(c2cc(C(C)C)c(O)cc2C)OC(=O)c2ccccc21` stands 1.58 µM (active).
On to `CC(C)Oc1ccc(CSC(=N)N)cc1`, for which the “activity, negative = inhibition” value was -3.82%.
Same read-out and setting: for `CCCCN1C(=O)C(NC(=O)CC(C)C)(C(F)(F)F)C2=C1CC(C)(C)CC2=O` (configuration not stated) the value was -16% [at 2.29 µM].
Turning to `NC(=O)NC(=O)Nc1ccccc1Cl`, the “activity, negative = inhibition” value is -6.66%.
On to `CCNc1ncc2nc(-c3ccccc3)c(=O)n(Cc3cccc(OC)c3)c2n1`, for which the half-maximal activity concentration (AC50) is 10 µM (active).
Take `O=C(C/C=N/OCc1ccc(Cl)cc1Cl)c1ccc(Cl)cc1`: the half-maximal activity concentration (AC50) is 25.1 µM (active).
In the case of `Cn1nnnc1SCc1ccccc1[N+](=O)[O-]`, the activity, negative = inhibition was 3.46% [at 2.29 µM].
Turning to `Cc1ccc(-c2nn3c(C)nnc3c3ccccc23)cc1S(=O)(=O)NCc1ccccc1`, the “activity, negative = inhibition” value is -15.1%.
Consider `COC(=O)CNC(=O)CN1C(=O)N(c2ccccc2)C(N(O)C(=O)Nc2ccccc2)C1(C)C` (configuration not stated), for which the “activity, negative = inhibition” value is 27.6%.
`N#CCCn1c(=O)cnc2cnc(Oc3ccccc3)nc21`: the “activity, negative = inhibition” value was -17.2%.
For the compound `O=C(Oc1ccc2ccccc2c1Br)N1CCCCCC1`, the AC50 is 14.1 µM (active).
For the compound `Cc1cc(C)n(-c2cc(N3CCN(S(=O)(=O)c4ccc(C)c(C)c4)CC3)ccc2[N+](=O)[O-])n1`, the AC50 was 3.16 µM (active).
For `CCOC(=O)CC(=O)CSc1nc(-c2ccccc2)cc(-c2ccc(Cl)cc2)c1C#N`, the AC50 is 17.8 µM (active).
As to `CCOC(=O)c1c(-c2ccccc2)nc2ccc(Cl)cn12`, the “activity, negative = inhibition” value is -22.1%.
Same read-out and setting: for `Cn1c(CN2CCCC2)nc2cc(NC(=O)C3CCCCC3)ccc21` the value was -14.1%.
Regarding `COc1cc2c(cc1OC)C(C(=O)Nc1ccc3c(c1)OCCO3)C(c1cccnc1)N(C)C2=O` (configuration not stated), the concentration at half-maximal activity (AC50) was 28.2 µM (active).
For `OC[C@@H](O)CNc1ncnc2ccccc12`, the activity, negative = inhibition was 3.9% [at 11.4 µM].
In the case of `O=C(NCCCN1CCCCCC1)[C@@H](c1ccccc1)C1CCCCC1`, the AC50 is 3.98 µM (active).
With `CCCCCOC(=O)c1c(N)n(CCOC)c2nc3ccccc3nc12`, the AC50 was 8.91 µM (active).
Take `CCN1CCN(c2nc(C)c3c(n2)CCCC3=O)CC1`: the “activity, negative = inhibition” value is 11.2%.
Take `O=C(O)CCC(=O)c1ccc2sc3ccccc3c2c1`: the activity, negative = inhibition is -21.1% [at 11.4 µM].
Same read-out and setting: for `Cc1cc(C)c(-c2noc(C(=O)OC(C)(C)C)c2C(=O)OC(C)(C)C)c(C)c1` the value was -8.97% [at 2.29 µM].
For the compound `CCCCSc1nc(C)cc(NC(=S)Nc2ccc(OC)cc2)n1`, the AC50 is 7.08 µM (active).
Same read-out and setting: under `O=C(c1cnccn1)N1CCC[C@@]2(CCN(c3ccncc3)C2)C1` stands 3.16 µM (active).
On to `COc1ccc(CNc2cc(-c3ccccc3OC)ncn2)c(OC)c1`, for which the AC50 was 6.31 µM (active).
For the compound `O=C(Oc1ccccc1[N+](=O)[O-])c1cccnc1`, the AC50 entry is “inactive”.
Turning to `CC(/C=N/NC(=O)Cc1cccs1)=C\c1ccco1`, the activity, negative = inhibition was 1.99% [at 2.29 µM].
For the compound `CN(C)CCCNC(=O)c1cc2c3ccccc3n(C)c2s1`, the “activity, negative = inhibition” value was -25.3%.
As to `CC1=CC2=NC(=O)CC(C)(C(=O)N(CC(=O)NC(C)(C)C)Cc3cccs3)N2C=C1` (configuration not stated), the “activity, negative = inhibition” value was -28.5%.
For `FC(F)(F)c1ccc(/C=N/N2CCN(Cc3cccc4ccccc34)CC2)cc1`, the activity, negative = inhibition was 15.5% [at 2.29 µM].
On the same count and under the same terms, under `CC(N)=NCCCC[C@H](N)C(=O)O` stands -19%.
In the case of `O=[N+]([O-])c1ccc(NN=C2c3ccccc3Cc3ccccc32)c([N+](=O)[O-])c1`, the activity, negative = inhibition is -5.06% [at 11.4 µM].
As to `O=C(c1cc(-c2ccc(Cl)cc2Cl)on1)N1CCN(C(=O)c2ccco2)CC1`, the “activity, negative = inhibition” value was 13.8%.
`CCc1c(C(=O)NCc2ccc3c(c2)OCO3)[nH]c(C)c1C(C)=O`: the AC50 was 0.891 µM (active).
Consider `CN(C)S(=O)(=O)c1ccc(NC(=O)COC(=O)c2ccccn2)cc1`, for which the “activity, negative = inhibition” value was -17.6%.
With `CCN(CC)CCCNC(=O)CC1Sc2ccccc2NC1=O` (configuration not stated), the “activity, negative = inhibition” value was 6.35%.
Consider `C=CCn1c(SCc2ccccc2)nc2scc(-c3ccc(C)o3)c2c1=O`, for which the “activity, negative = inhibition” value was -11.1%.
For the compound `CC(C)(CCc1nc2ccccc2[nH]1)C(=O)O`, the activity, negative = inhibition was -1.06% [at 11.4 µM].
Regarding `CCOC(=O)C1CCCN(C(=O)c2cc3nc(-c4ccc5c(c4)OCO5)cc(C(F)(F)F)n3n2)C1` (configuration not stated), the AC50 was 3.98 µM (active).
On the same count and under the same terms, for `Cc1nc2ncnn2c(C)c1CCC(=O)NC(C)c1ccc2c(c1)OCCO2` (configuration not stated) the value was 15.8 µM (active); for `Cc1cc(SCC(=O)c2ccccc2)nc(SCC(=O)c2ccccc2)n1`, 2.82 µM (active).
As to `CCc1cc(C(c2ccccc2OC)N2CCOCC2)c(NC(=O)c2ccccc2)s1` (configuration not stated), the AC50 is 4.47 µM (active).
For `CCn1cc(-c2nnnn2-c2ccc(Cl)cc2)c(=O)c2ccccc21`, the AC50 was 12.6 µM (active).
On to `COc1ccc(-c2oc3ccccc3c(=O)c2OC(=O)c2ccc(C)cc2)cc1`, for which the “activity, negative = inhibition” value was 2.5%.
For `CC1=NN(c2ccc(S(=O)(=O)O)cc2)C(=O)/C1=C\c1ccc(Cl)cc1`, the activity, negative = inhibition is 2.74% [at 11.4 µM].
As to `CN(CCc1ccccn1)Cc1ccc(Cl)cc1Cl`, the half-maximal activity concentration (AC50) is 7.94 µM (active).
`O=C(NCc1cccnc1)/C(=C/c1ccc(-c2cccc(Cl)c2)o1)S(=O)(=O)c1ccccc1`: the concentration at half-maximal activity (AC50) was 0.501 µM (active).
On to `Clc1ccc(C2=C3CCCCn4c(-c5ccccc5)c[n+](c43)C2)cc1`, for which the “activity, negative = inhibition” value is -17%.
Take `NC(=O)c1ccc(C2SCC(=O)N2Cc2ccccc2)cc1` (configuration not stated): the “activity, negative = inhibition” value is 8.69%.
For `Cc1ccc(C(=O)N/C(=C\c2ccc(Br)cc2)c2nc(=S)[nH][nH]2)cc1`, the half-maximal activity concentration (AC50) was 22.4 µM (active).
Turning to `Cc1ccc(NC(=O)c2cc(N3C(=O)C4CC=CCC4C3=O)ccc2N2CCOCC2)cc1Cl` (configuration not stated), the concentration at half-maximal activity (AC50) is 12.6 µM (active).
Turning to `COCCn1c(=O)c(-c2cn(C)c3ccccc23)nc2cnc(Oc3ccccc3)nc21`, the AC50 was 3.16 µM (active).
On the same count and under the same terms, for `Cc1ccc(CNC(=O)CCNS(=O)(=O)c2ccc3c(c2)c(=O)n(C)c(=O)n3C)cc1` the value was 1.78 µM (active).
Consider `CN(C)CCN(c1ccccn1)c1ccccn1`, for which the activity, negative = inhibition was -13.9% [at 11.4 µM].
For the compound `COc1ccc(CNc2ccnc(-c3cccc(NS(C)(=O)=O)c3)n2)c(OC)c1`, the AC50 is 3.98 µM (active).
As for `CCCn1c(-c2cccs2)nc2nc3ccccc3nc21`, the concentration at half-maximal activity (AC50) is 10 µM (active).
For `COc1ccccc1COC(=O)Nc1c(C)nn(C)c1Cl`, the half-maximal activity concentration (AC50) is 15.8 µM (active).
Consider `Cc1cc(=O)oc(C)c1C(=O)NCc1ccccn1`, for which the “activity, negative = inhibition” value is -10.8%.
Turning to `CCOc1ccc(-c2nnc3n2N=C(c2ccc(OC)cc2)CS3)cc1`, the half-maximal activity concentration (AC50) is 15.8 µM (active).
Still for that read-out and setting: under `Cc1c(C(=O)Nc2nccs2)sc2nc(-c3cccs3)cc(C(F)(F)F)c12` stands 14.1 µM (active).
Consider `C(=C1/CCCC2=C1Nc1ncnn1C2c1ccccc1)/c1ccccc1` (configuration not stated), for which the “activity, negative = inhibition” value was 30.7%.
Still for that read-out and setting: for `COC(Cc1nnc(SC)n1-c1ccccc1)OC` the value was 19.6%.
On to `COc1ccc(NC2=NCC(=O)N2Cc2cccs2)cc1`, for which the concentration at half-maximal activity (AC50) is 14.1 µM (active).
In the case of `Cc1noc(C)c1-c1ccc2ncnc(N(C)Cc3ccco3)c2c1`, the AC50 was 25.1 µM (active).
Turning to `O=C(c1cc(C(F)(F)F)cc(C(F)(F)F)c1)N1CCC2(CC1)CCN(c1ccccn1)CC2`, the “activity, negative = inhibition” value was 4.89%.
In the case of `Cc1ccc2c(c1)N(CCC(=O)NCc1ccc3c(c1)OCO3)C(=O)CO2`, the AC50 is 0.112 µM (active).
For `Cc1cc(C)nc(NC(=O)/C=C/c2ccc(Cl)cc2Cl)c1`, the activity, negative = inhibition is 4.58% [at 2.29 µM].
In the case of `O=C(NCc1ccco1)c1cc(C(=O)C2CCCCC2)c[nH]1`, the “activity, negative = inhibition” value is -11.4%.
Still for that read-out and setting: under `COCCNc1ncnc2ccc(-c3ccoc3)cc12` stands -6.63%.
Regarding `CCOc1c(Cl)cc(C(=O)Nc2ccccc2-c2ccccc2)cc1Cl`, the AC50 was 14.1 µM (active).
Still for that read-out and setting: under `O=C(Nc1ccc2nc(SCc3ccc(Cl)cc3)sc2c1)c1ccccc1C(=O)N1CCOCC1` stands 7.94 µM (active).
In the case of `Cc1cc(NC(=O)CCCC(=O)OCC(F)(F)C(F)F)cc(C)c1C(=O)O`, the AC50 entry is “inactive”.
Take `CN(C)C(=O)c1ccc(-c2ccc3ncnc(N4CCC(C(=O)O)CC4)c3c2)cc1`: the “activity, negative = inhibition” value was 1.85%.
Still for that read-out and setting: for `Nc1nc(N)nc(CC(=O)O)n1` the value was -10.1% [at 11.4 µM].
Regarding `Cc1nn(CCc2n[nH]c(=S)n2-c2ccc(F)c(Cl)c2)c(C)c1[N+](=O)[O-]`, the AC50 was 3.16 µM (active).
On to `Cc1cccc(C(=O)NCN2CCN(c3ccccc3C#N)CC2)c1`, for which the “activity, negative = inhibition” value was -18.3%.
In the case of `N#Cc1c(N)nc2c(c1-c1cccc(O)c1)CCCCCC2`, the AC50 is 4.47 µM (active).
In the case of `CCOC(=O)CCN1C(=O)[C@H]2[C@H]3[C@H](O)[C@H](O)C/C(=N/O[C@@H]4O[C@@H](COC(C)=O)[C@@H](OC(C)=O)[C@@H](OC(C)=O)[C@H]4OC(C)=O)[C@H]3CC[C@@H]2C1=O`, the activity, negative = inhibition was -10.4% [at 11.4 µM].
Regarding `O=c1cc(CF)[nH]c(=S)[nH]1`, the activity, negative = inhibition is -8.49% [at 11.4 µM].
Turning to `Cc1ccc(/S(C)=N/S(=O)(=O)c2ccc(C)cc2)cc1` (configuration not stated), the activity, negative = inhibition was -0.155% [at 2.29 µM].
The same measure, in the same setting: for `O=C(/C=C/c1ccc(Cl)cc1)NCCSc1ccccc1` the value was 0.692%.
As to `Cc1cc[n+](CC(=O)Nc2cc(C(F)(F)F)ccc2Cl)cc1`, the “activity, negative = inhibition” value is -3.03%.
For `N#Cc1cccc(-c2nc(NCc3cccnc3)c3ccccc3n2)c1`, the AC50 is 5.01 µM (active).
As to `O=C(NCC1CCCO1)C(c1cccnc1)N(C(=O)Cc1cccs1)c1ccccc1` (configuration not stated), the half-maximal activity concentration (AC50) was 3.98 µM (active).
Consider `O=c1cnc2cnc(Oc3ccccc3)nc2n1CCc1ccccc1`, for which the “activity, negative = inhibition” value was -22.3%.
